Reference: publication PMC5540273 (PLoS ONE, 2017)
Like-named read-outs stand apart in the source and are kept apart here.

Key:
CAMKK1 = conditions: concentration: 1 μM, replicates: in singlicate; n = 1
CAMKK2 = conditions: concentration: 1 μM, replicates: in singlicate; n = 1
CASK = conditions: concentration: 1 μM, replicates: in singlicate; n = 1
CDC2L1 = test system: T1, CDC2L1; conditions: concentration: 1 μM, replicates: in singlicate; n = 1
T1 construct: gene CDK11B

CDC2L2 = conditions: concentration: 1 μM, replicates: in singlicate; n = 1
CDC2L5 = test system: T2, CDC2L5; conditions: n = 1
T2 construct: gene CDK13

CDK11 = test system: T3, CDK11; conditions: concentration: 1 μM, replicates: in singlicate; n = 1
T3 construct: gene CDK19

CDK2 = conditions: concentration: 1 μM, replicates: in singlicate; n = 1
CDK3 = conditions: concentration: 1 μM, replicates: in singlicate; n = 1
CDK4-cyclinD1 = conditions: n = 1
CDK4-cyclinD3 = conditions: n = 1
CDK4 = conditions: n = 1
CDK5 = conditions: concentration: 1 μM, replicates: in singlicate; n = 1
CDK7 = conditions: concentration: 1 μM, replicates: in singlicate; n = 1
CDK8 = conditions: concentration: 1 μM, replicates: in singlicate; n = 1
CDK9 = conditions: concentration: 1 μM, replicates: in singlicate; n = 1
CDKL1 = conditions: concentration: 1 μM, replicates: in singlicate; n = 1
CDKL2 = conditions: concentration: 1 μM, replicates: in singlicate; n = 1
CDKL3 = conditions: concentration: 1 μM, replicates: in singlicate; n = 1
CDKL5 = conditions: concentration: 1 μM, replicates: in singlicate; n = 1
[1] = concentration: 1 μM, replicates: in singlicate
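Also: KINOMEscan kinase panel screen.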

COc1cc2ncn(-c3cc(OCc4sccc4Cl)c(C(N)=O)s3)c2cc1OC [GSK448459]
%Inh (CAMKK1): 4% | %Inh (CAMKK2): 76% | %Inh (CASK): 12% | %Inh (CDC2L1): 0% | %Inh (CDC2L2): 10% | %Inh (CDC2L5; [1]): 0% | %Inh (CDK11): 9% | %Inh (CDK2): 0% | %Inh (CDK3): 8% | %Inh (CDK4-cyclinD1; [1]): 0% | %Inh (CDK4-cyclinD3; [1]): 0% | %Inh (CDK4; [1]): 12% | %Inh (CDK5): 0% | %Inh (CDK7): 0% | %Inh (CDK8): 69% | %Inh (CDK9): 0% | %Inh (CDKL1): 23% | %Inh (CDKL2): 33% | %Inh (CDKL3): 0% | %Inh (CDKL5): 0%

CN(C1=C(c2ccccc2)C(=O)NC1=O)c1ccccc1 [SB-334860]
%Inh (CAMKK1): 0% | %Inh (CAMKK2): 16% | %Inh (CASK): 17% | %Inh (CDC2L1): 0% | %Inh (CDC2L2): 14% | %Inh (CDC2L5; [1]): 0% | %Inh (CDK11): 8% | %Inh (CDK2): 5% | %Inh (CDK3): 8% | %Inh (CDK4-cyclinD1; [1]): 0% | %Inh (CDK4-cyclinD3; [1]): 9% | %Inh (CDK4; [1]): 5% | %Inh (CDK5): 6% | %Inh (CDK7): 15% | %Inh (CDK8): 4% | %Inh (CDK9): 9% | %Inh (CDKL1): 6% | %Inh (CDKL2): 0% | %Inh (CDKL3): 0% | %Inh (CDKL5): 8%

O=c1cc(N2CCOCC2)nc2n(Cc3cccc(Cl)c3Cl)c(C3CC3)nn12 [GSK2358994]
%Inh (CAMKK1): 3% | %Inh (CAMKK2): 8% | %Inh (CASK): 26% | %Inh (CDC2L1): 0% | %Inh (CDC2L2): 0% | %Inh (CDC2L5; 1 µM): 0% | %Inh (CDK11): 0% | %Inh (CDK2): 0% | %Inh (CDK3): 5% | %Inh (CDK4-cyclinD1; 1 µM): 0% | %Inh (CDK4-cyclinD3; 1 µM): 0% | %Inh (CDK4; 1 µM): 0% | %Inh (CDK5): 7% | %Inh (CDK7): 5% | %Inh (CDK8): 0% | %Inh (CDK9): 0% | %Inh (CDKL1): 20% | %Inh (CDKL2): 0% | %Inh (CDKL3): 0% | %Inh (CDKL5): 0%

COc1ccc(Nc2nccc(N3CCC(NC(=O)Nc4cccc(C(C)=O)c4)C3)n2)cc1 (stereo not drawn) [GSK1379731]
%Inh (CAMKK1): 0% | %Inh (CAMKK2): 1% | %Inh (CASK): 0% | %Inh (CDC2L1): 0% | %Inh (CDC2L2): 0% | %Inh (CDC2L5; [1]): 0% | %Inh (CDK11): 79% | %Inh (CDK2): 0% | %Inh (CDK3): 0% | %Inh (CDK4-cyclinD1; [1]): 2% | %Inh (CDK4-cyclinD3; [1]): 0% | %Inh (CDK4; [1]): 8% | %Inh (CDK5): 0% | %Inh (CDK7): 0% | %Inh (CDK8): 61% | %Inh (CDK9): 0% | %Inh (CDKL1): 1% | %Inh (CDKL2): 43% | %Inh (CDKL3): 0% | %Inh (CDKL5): 0%

O=C(NCCNc1ccnc(Nc2ccc(F)cc2)n1)c1cc2ccccc2s1 [GSK1379874]
%Inh (CAMKK1): 5% | %Inh (CAMKK2): 0% | %Inh (CASK): 1% | %Inh (CDC2L1): 0% | %Inh (CDC2L2): 8% | %Inh (CDC2L5; [1]): 0% | %Inh (CDK11): 0% | %Inh (CDK2): 0% | %Inh (CDK3): 0% | %Inh (CDK4-cyclinD1; [1]): 0% | %Inh (CDK4-cyclinD3; [1]): 0% | %Inh (CDK4; [1]): 0% | %Inh (CDK5): 0% | %Inh (CDK7): 0% | %Inh (CDK8): 38% | %Inh (CDK9): 0% | %Inh (CDKL1): 8% | %Inh (CDKL2): 5% | %Inh (CDKL3): 0% | %Inh (CDKL5): 0%

CCc1ccnc(/C=C/c2n[nH]c3cc(Sc4ccccc4C(=O)NC)ccc23)c1
%Inh (CAMKK1): 16% | %Inh (CAMKK2): 11% | %Inh (CASK): 34% | %Inh (CDC2L1): 7% | %Inh (CDC2L2): 2% | %Inh (CDC2L5; [1]): 0% | %Inh (CDK11): 0% | %Inh (CDK2): 3% | %Inh (CDK3): 0% | %Inh (CDK4-cyclinD1; [1]): 16% | %Inh (CDK4-cyclinD3; [1]): 0% | %Inh (CDK4; [1]): 0% | %Inh (CDK5): 1% | %Inh (CDK7): 0% | %Inh (CDK8): 0% | %Inh (CDK9): 10% | %Inh (CDKL1): 3% | %Inh (CDKL2): 0% | %Inh (CDKL3): 2% | %Inh (CDKL5): 12%

N#Cc1ccc(-c2cc(-c3c[nH]nc3-c3ccccn3)ccn2)cc1 [GW693028]
%Inh (CAMKK1): 0% | %Inh (CAMKK2): 2% | %Inh (CASK): 9% | %Inh (CDC2L1): 0% | %Inh (CDC2L2): 0% | %Inh (CDC2L5; [1]): 0% | %Inh (CDK11): 12% | %Inh (CDK2): 0% | %Inh (CDK3): 6% | %Inh (CDK4-cyclinD1; [1]): 0% | %Inh (CDK4-cyclinD3; [1]): 2% | %Inh (CDK4; [1]): 11% | %Inh (CDK5): 0% | %Inh (CDK7): 0% | %Inh (CDK8): 23% | %Inh (CDK9): 0% | %Inh (CDKL1): 8% | %Inh (CDKL2): 13% | %Inh (CDKL3): 0% | %Inh (CDKL5): 0%

COC(=O)Nc1nc2cc(Oc3ccc(NC(=O)Nc4cc(F)ccc4F)cc3)ccc2[nH]1.Cl [GW701424]
%Inh (CAMKK1): 0% | %Inh (CAMKK2): 4% | %Inh (CASK): 0% | %Inh (CDC2L1): 0% | %Inh (CDC2L2): 6% | %Inh (CDC2L5; [1]): 0% | %Inh (CDK11): 0% | %Inh (CDK2): 0% | %Inh (CDK3): 0% | %Inh (CDK4-cyclinD1; [1]): 20% | %Inh (CDK4-cyclinD3; [1]): 5% | %Inh (CDK4; [1]): 0% | %Inh (CDK5): 0% | %Inh (CDK7): 37% | %Inh (CDK8): 42% | %Inh (CDK9): 0% | %Inh (CDKL1): 0% | %Inh (CDKL2): 36% | %Inh (CDKL3): 0% | %Inh (CDKL5): 0%

Cl.Nc1ncnc2occ(-c3ccc(NC(=O)Nc4cc(C(F)(F)F)ccc4F)cc3)c12 [SB-707548]
%Inh (CAMKK1): 9% | %Inh (CAMKK2): 25% | %Inh (CASK): 5% | %Inh (CDC2L1): 25% | %Inh (CDC2L2): 49% | %Inh (CDC2L5; [1]): 97.4% | %Inh (CDK11): 100% | %Inh (CDK2): 80% | %Inh (CDK3): 89% | %Inh (CDK4-cyclinD1; [1]): 3% | %Inh (CDK4-cyclinD3; [1]): 11% | %Inh (CDK4; [1]): 2% | %Inh (CDK5): 59% | %Inh (CDK7): 97.8% | %Inh (CDK8): 100% | %Inh (CDK9): 78% | %Inh (CDKL1): 7% | %Inh (CDKL2): 74% | %Inh (CDKL3): 95% | %Inh (CDKL5): 0%
